The whole screen tested about 5,500 compounds, of which about 2,000 (36%) were called active. Inconclusive results (about 18%) are left out. Cut-off read from the data, not from the text of the source: active = normalized growth mostly below about 0.91 (no sharp cut-off); inconclusive = no clear call, values can overlap the other calls; inactive = mostly above about 0.92. Some of the results follow.
Assay: chemical genetic growth profiling, strain panel (AID 1159580);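 note: tested at 20 µM; growth read once vehicle control cultures reached saturation at 30 °C; 1 = growth at the plate median or of vehicle wells; lower values mean less growth of the strain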
Settings: S. cerevisiae deletion strains, growth OD

Measured: normalized growth

COC(=O)[C@]1(C)CC[C@]2(C)CC[C@]3(C)C4=CCc5c(cc(O)c(O)c5C)[C@]4(C)CC[C@@]3(C)C2C1 (some centres not stated)
active: locus YLR418C, strain cdc73, hits give low values 0.802
inactive: locus YAL013W, strain DEP1, hits give low values 0.992 | locus YBR021W, strain FUR4, hits give low values 0.985 | locus YBR229C, strain ROT2, hits give low values 0.989 | locus YCL029C, strain bik1, hits give low values 0.98 | locus YDL035C, strain GPR1, hits give low values 0.968 | locus YDL074C, strain BRE1, hits give low values 0.915 | locus YDL101C, strain DUN1, hits give low values 0.975 | locus YDL134C, strain PPH21, hits give low values 1.01 | locus YDL185W, strain tfp1, hits give low values 0.984 | locus YDL192W, strain arf1, hits give low values 0.968 | locus YDR101C, strain arx1, hits give low values 0.947 | locus YDR162C, strain NBP2, hits give low values 0.992 | locus YDR318W, strain mcm21, hits give low values 0.994 | locus YDR388W, hits give low values 0.983 | locus YDR502C, strain sam2, hits give low values 0.961 | locus YEL061C, strain CIN8, hits give low values 0.991 | locus YER110C, hits give low values 0.978 | locus YER155C, strain BEM2, hits give low values 0.992 | locus YER167W, strain BCK2, hits give low values 0.992 | locus YGL078C, strain dbp3, hits give low values 0.981 | locus YGL086W, strain mad1, hits give low values 0.94 | locus YGL248W, strain PDE1, hits give low values 0.985 | locus YGR078C, strain PAC10, hits give low values 0.971 | locus YGR135W, strain pre9, hits give low values 0.99 | locus YGR252W, strain gcn5, hits give low values 1.09 | locus YHR030C, strain SLT2, hits give low values 0.994 | locus YHR079C, strain IRE1 (second series), hits give low values 0.982 | locus YHR094C, strain hxt1, hits give low values 0.978 | locus YHR129C, strain ARP1, hits give low values 0.962 | locus YHR200W, strain rpn10, hits give low values 0.986 | locus YIL066C, strain RNR3, hits give low values 0.969 | locus YIL073C, strain SPO22, hits give low values 0.983 | locus YIL125W, strain kgd1, hits give low values 0.975 | locus YIR030C, strain dcg1, hits give low values 0.982 | locus YJL095W, strain BCK1, hits give low values 0.958 | locus YJL134W, strain LCB3, hits give low values 0.991 | locus YJL168C, strain set2, hits give low values 0.978 | locus YJL187C, strain SWE1 (second series), hits give low values 0.961 | locus YJR043C, strain POL32, hits give low values 0.989 | locus YKL009W, strain mrt4, hits give low values 1.03 | locus YKL068W, hits give low values 0.977 | locus YKL085W, strain MDH1 (second series), hits give low values 0.977 | locus YKL085W, strain MDH1, hits give low values 0.977 | locus YKR001C, strain vps1, hits give low values 0.937 | locus YLR039C, strain RIC1, hits give low values 0.945 | locus YLR058C, strain SHM2, hits give low values 0.983 | locus YLR102C, strain apc9, hits give low values 0.984 | locus YLR262C, strain YPT6, hits give low values 0.938 | locus YLR268W, strain sec22, hits give low values 0.939 | locus YLR330W, strain CHS5, hits give low values 0.988 | locus YLR342W, strain FKS1 (second series), hits give low values 0.953 | locus YLR371W, strain rom2, hits give low values 0.955 | locus YML016C, strain PPZ1, hits give low values 0.982 | locus YML032C, strain rad52, hits give low values 1.01 | locus YML124C, strain tub3, hits give low values 0.98 | locus YMR078C, strain ctf18, hits give low values 0.958 | locus YMR223W, strain ubp8, hits give low values 0.984 | locus YMR263W, strain SAP30, hits give low values 0.998 | locus YMR307W, strain GAS1, hits give low values 0.954 | locus YNL067W, strain RPL9B, hits give low values 0.998 | locus YNL153C, strain GIM3, hits give low values 0.973 | locus YNL233W, strain BNI4, hits give low values 0.951 | locus YNL250W, strain rad50, hits give low values 0.977 | locus YNL271C, strain bni1, hits give low values 0.979 | locus YNL298W, strain CLA4, hits give low values 1.01 | locus YNL307C, strain MCK1, hits give low values 0.962 | locus YNL322C, strain KRE1, hits give low values 0.993 | locus YNR052C, strain pop2, hits give low values 0.985 | locus YOL012C, strain htz1 1.1 | locus YOL147C, strain pex11, hits give low values 0.998 | locus YOR061W, strain CKA2, hits give low values 0.981 | locus YOR069W, strain VPS5, hits give low values 0.984 | locus YOR136W, strain idh2, hits give low values 0.966 | locus YOR144C, strain elg1, hits give low values 0.973 | locus YOR184W, strain ser1, hits give low values 0.902 | locus YOR316C, strain cot1, hits give low values 0.983 | locus YPR119W, strain clb2, hits give low values 0.971 | locus YPR141C, strain kar3, hits give low values 0.968 | locus YPR163C, strain tif3, hits give low values 0.968 | locus YPR167C, strain met16, hits give low values 0.976 | strain wtn01, hits give low values 0.929
